Shiga inhibitor: A qHTS for Small Molecule Inhibitors of Shiga Toxin; Vero cells, Shiga toxin protein synthesis inhibition reporter; inhibition, % at 38.7 µM; 290,000 compounds, 9.2% hits; AID 2315, 2010; in the data active means inhibition mostly above about 28%, no sharp cut-off; inactive means mostly below about 43%
Marburg entry inh: qHTS for inhibitors of binding or entry into cells for Marburg Virus. 300,000 compounds, 1.8% hits. Potency, µM (top dose mostly 37.8 µM), most hits filed as inhibitors. Marburg virus pseudotyped entry inhibition, cell reporter; calls by dose curve; tested in HEK293 cells
LASV entry inh: qHTS for Inhibitors of binding or entry into cells for Lassa Virus; Lassa virus pseudotype entry inhibition, cell reporter; Potency, µM (doses to about 37.9 µM), actives largely listed as inhibitors; 300,000 compounds, 1.2% hits; calls by dose curve; tested in HEK293 cells; further: nearly all actives have a fitted effect of over 50% in size
Cycloheximide cs: Cycloheximide Counterscreen for Small Molecule Inhibitors of Shiga Toxin. cell reporter, cycloheximide protein synthesis inhibition counterscreen. max response, %. 300,000 compounds, 12% hits. AID 2314, 2010; in the data active means max response mostly above about 13%, no sharp cut-off; inactive means mostly below about 14%; further: read at 38.3 µM for the half of the compounds with a filed dose
A number is an active result; – = inactive; ? = inconclusive; · = no result shown. In the library only some 12% were active in any assay of this set; here they are far more common.

SMILES | Shiga inhibitor | Marburg entry inh | LASV entry inh | Cycloheximide cs
Cc1ccccc1-n1c(=O)n(Cc2ccccc2)c(=O)c2[nH]cnc21 | – | ? | 13µM | –
CCc1ccc(NC(=O)NCc2cccnc2)cc1 | – | – | – | 27
COc1cc(NC(=O)c2noc3c2CCc2ccccc2-3)cc(OC)c1OC | · | – | – | ·
Cc1nn(CC(=O)N2CCCc3ccccc32)c(C)c1[N+](=O)[O-] | – | – | – | 27.6
OC1c2cc(Br)ccc2N=C2CCCN21 (stereo not drawn) | – | · | · | –
c1ccc2c(c1)oc1c(N3CCOCC3)ncnc12 | – | – | – | 9.8
CC(C)(C)c1ccc(S(=O)(=O)NCC(=O)Nc2ccc(-c3nc4ccccc4s3)cc2)cc1 | 123 | ? | – | 38
COc1ccc(/C=N/OCC(=O)NC(c2ccccc2)c2ccccc2)cc1OC | – | ? | ? | –
Cc1cccc(C(=O)O/N=C2\CCS(=O)(=O)c3sccc32)c1 | – | – | – | –
CCCOC(=O)c1ccc(Oc2c(-c3ccc(OCC)cc3O)n[nH]c2C)cc1 | – | ? | ? | –
Cc1nc2ccc(NC(=O)c3ccc(Cl)c(NC(=O)c4cccs4)c3)cc2s1 | – | ? | – | 20.4
CC1CCCN(C(=O)CN2CCC(c3nc4ccc(Cl)cc4[nH]3)CC2)C1 (stereo not drawn) | – | · | · | –
COCCNC(=S)N/N=C(\C)c1ccc2cc(OC)ccc2c1 | – | ? | 8.2µM | –
Cc1ccc(C(=O)Nc2cc3nn(-c4ccccc4)nc3cc2Cl)c(C)c1 | · | – | – | ·
COc1cccc(C(=O)Nc2nnc(C3CCCO3)s2)c1 (stereo not drawn) | 59.4 | – | ? | 25.3
CN1C[C@H](C(=O)N[C@]2(C)O[C@@]3(O)C4CCCN4C(=O)[C@H](Cc4ccccc4)N3C2=O)C[C@@H]2c3cccc4[nH]cc(c34)C[C@H]21 (stereo partly drawn) | · | 1.12µM | · | ·
CC(=O)NC(CCS(C)(=O)=O)C(=O)Nc1ccc2c(c1)OCCO2 (stereo not drawn) | 42 | – | – | –
CCOc1ccc(CCNC(=O)c2ccc3ccccc3n2)cc1OCC | 52.7 | · | · | 43.9
Cc1ccc(NC(=O)C2CCN(c3ncnc4sc(C)c(C)c34)CC2)cc1S(=O)(=O)N(C)C | · | ? | – | ·
CCOC(=O)/C(C#N)=C1/C=CN(c2ccc(C)cc2)C=N1 | 64 | – | – | 29
O=S(=O)(Nc1ccc(N2CCOCC2)cc1)c1ccc(F)cc1 | – | – | – | –
Cc1cccc(-n2cc(-c3ccc([N+](=O)[O-])cc3)[nH]c2=S)c1 | 105 | – | ? | 24
CC(=O)c1c(C)[nH]c(C(=O)OCc2cccc(Cl)c2)c1C | 82 | ? | ? | 36
CCOc1ccc(NS(=O)(=O)c2ccc3[nH]cc(C(=O)N4CCCC4)c(=O)c3c2)cc1 | · | – | – | ·
COc1ccc(NC(=O)Nc2ccncc2)c(OC)c1 | – | – | – | –
SMILES | Shiga inhibitor | Marburg entry inh | LASV entry inh | Cycloheximide cs
CC(Oc1cc2oc(=O)c3c(c2cc1Cl)CCCC3)C(=O)NCc1cccnc1 (stereo not drawn) | – | – | – | –
N#C/C(=C/c1cn(-c2ccccc2)nc1-c1cccc(OCc2ccccc2)c1)C(=O)NCCCn1ccnc1 | – | 11.2µM | ? | –
COc1cc(NC(=O)c2ccc3c(c2)OCCO3)ccc1NC(=O)c1ccco1 | 39 | ? | – | 19
Cc1nc2c(C(=O)NCCCN(CC(C)C)CC(C)C)cnn2c(C)c1Cc1c(F)cccc1Cl | · | · | – | ·
CC(=O)Cc1nsc(Nc2cccc(C)c2)n1 | 92 | ? | – | 28
COc1cc(Cl)ccc1OCc1cc(C(=O)N[C@H]2CCCCNC2=O)no1 | 62.5 | · | · | 36.4
CNC(=O)C1CCC(Cn2c(=O)c3sccc3n(CC(=O)NCc3ccc(F)cc3)c2=O)CC1 (stereo not drawn) | · | · | – | ·
Cc1cc(NC(=O)c2ccc(C)s2)n(-c2nc3ccccc3[nH]2)n1 | 32.9 | – | – | –
CSc1ccc(CCNC(=O)CN2C(=O)COc3ccc(S(=O)(=O)N4CCCC4)cc32)cc1 | · | ? | – | ·
CNc1nnc(-c2cc3cc(Cl)ccc3oc2=O)s1 | – | – | ? | –
COc1cc(OC)cc(C(=O)Nc2cc3c(cc2N2CCOCC2)n(C)c(=O)n3C)c1 | · | – | – | ·
CNC(=O)c1cc2ncc(C(F)(F)F)cc2s1 | – | ? | – | 18.4
COc1ccc(C(=O)N(C)Cc2ccc(C)o2)cc1OC1CCN(C(C)C)CC1 | – | – | ? | –
CC(=O)Nc1ccc(C(=O)Nc2ccc3c(c2)OCO3)cc1 | 57.0 | – | – | 17.7
COc1ccc(-n2c(C)cc3cc(OC(C)=O)ccc32)cc1 | – | – | – | 11
O=C(COc1cccc(NC(=O)c2ccco2)c1)c1ccccc1 | 62 | – | – | 37
CC(C)Oc1ccc(C(=O)Nc2nnc(SCC(=O)N3CCOCC3)s2)cc1 | – | ? | 2.8µM | –
O=Cc1ccccc1-n1cncn1 | – | – | – | –
C/C(CC(=O)Nc1ccc(Cl)cc1Cl)=N\NC(=O)c1cnccn1 | 59 | ? | – | 32
CC(C)COc1ccc(-c2nnc(-c3ccco3)o2)cc1 | – | ? | 7.3µM | 29.8
CCOC(=O)C(Oc1ccc2c(-c3ccccc3)cc(=O)oc2c1C)c1ccccc1 (stereo not drawn) | – | – | ? | –
OC1(c2ccccc2)CN(c2ccccc2)C2=[N+]1CCS2 (stereo not drawn) | – | – | – | –
O=C(CSc1nccc(=O)[nH]1)Nc1ccc2c(c1)OCCO2 | 154.6 | ? | – | 41.6
CCc1ccc(N2CC(C(=O)OCC(=O)NNC(=O)c3ccccc3)CC2=O)cc1 (stereo not drawn) | · | – | – | ·
O=C(O)C1=C[C@@H](C2CCCCC2)C[C@@H](OCc2ccc(CO)cc2)O1 | – | · | · | –
SMILES | Shiga inhibitor | Marburg entry inh | LASV entry inh | Cycloheximide cs
O=C(Nc1nccs1)c1ccc(-c2ccc(F)cc2)o1 | 95 | – | – | 41
CC(=O)c1cccc(NC(=O)COC(=O)c2cccs2)c1 | 69.2 | – | – | 59.0
Cc1ccc(NC(=O)c2c3c(nc4ccccc24)CCC3)cc1S(=O)(=O)N(C)C | 50 | – | – | 37
CC(=O)Nc1ccc(S(=O)(=O)N2c3ccccc3NC(=O)CC2C)c(Cl)c1 (stereo not drawn) | – | – | – | –
Cc1ccc(NCC(=O)N=Nc2c(O)[nH]c3ccc([N+](=O)[O-])cc23)cc1 | – | – | – | 43
CCOC(=O)c1cc([N+](=O)[O-])cc([N+](=O)[O-])c1Sc1ncnc2nc[nH]c12 | · | ? | 1.41µM | ·
Cc1ccc2nc(-c3ccc(NC(=O)COc4ccccc4)cc3)sc2c1 | · | · | – | ·
COc1ccc2c(Cl)c(C(=O)N/N=C3\CCCC(=O)C3)sc2c1 | 47.5 | ? | – | –
Cc1cc2c(C(C)C)c(O)c(O)c(C=O)c2c(O)c1-c1c(C)cc2c(C(C)C)c(O)c(O)c(C=O)c2c1O | – | 9.96µM | 7.05µM | –
COc1ccc(C(=O)NC2CCN(C(=O)NCc3ccccc3)CC2)cc1 | – | – | – | –
COc1cccc2c1OCC/C2=N\NC(=O)COc1ccc(C)cc1 | 23.5 | ? | ? | –
CCCCN1CCc2c([nH]c3c(C)cccc23)C1=O | 69.5 | ? | – | 42.5
CN(C)c1ccc(NC(=O)Nc2ccc3c(c2)nnn3C)cc1 | · | – | – | 32
O=c1c2[nH]c3ccccc3c2ncn1CCC1=CCCCC1 | – | ? | – | –
CCCc1nc2ccccc2c(C(=O)OCC(=O)Nc2ccc(S(=O)(=O)N3CCOCC3)cc2)c1CC | – | ? | ? | –
c1ccc2cc(Sc3ncnc4c3oc3ccccc34)ccc2c1 | – | – | – | –
N#Cc1sc(=O)[nH]c1Cl | – | · | · | –
Cc1cccc(CNC(=O)CCCN2C(=O)COc3ccc(C)cc32)c1 | · | – | – | ·
